In PubChem BioAssay (NCI):
This is part of a sample that, as a whole, favours compounds with a hit. Of some 79,000 tested, about 15% had one in any assay. The source made the active and inactive calls. Cut-off read from the data, not from the text of the source: active = growth inhibition above about 70%; inactive = the rest.

Experiments:
[1] = NCI Yeast Anticancer Drug Screen. Data for the rad52 strain (AID 147);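 note: 0% = growth of vehicle-treated control cultures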; conditions: S. cerevisiae rad52 mutant growth inhibition, stronger effect = higher value
Summary of the method: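 Screen used a yeast mutant impaired in DNA repair. After compound exposure, growth was measured. Values reflect inhibition compared with vehicle-treated cells.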

[2] = NCI Yeast Anticancer Drug Screen. Data for the wt1 strain (AID 149);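 note: 0% = growth of vehicle-treated wt1 cultures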; conditions: S. cerevisiae wt1 strain (SPY 50644) growth inhibition, stronger effect = higher value
Summary of the method: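 Measured: growth of wt1 yeast under compound versus vehicle treatment, reported as inhibition.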

[3] = NCI Yeast Anticancer Drug Screen. Data for the rad50EPP+ strain (AID 151);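 note: 0% = growth of vehicle-treated control cultures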; conditions: S. cerevisiae rad50 mutant strain, stronger effect = higher value
Summary of the method: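 Exposing the rad50EPP+ strain to each compound, growth was compared with vehicle-only cultures to give inhibition.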

[4] = NCI Yeast Anticancer Drug Screen. Data for the mgt1 strain (AID 153); conditions: S. cerevisiae mgt1 mutant growth inhibition, stronger effect = higher value
Summary of the method: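 Genetically defined yeast (mgt1) treated with compound; inhibition of growth expressed against vehicle-treated controls.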

[5] = NCI Yeast Anticancer Drug Screen. Data for the rad50 strain (AID 155);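 note: 0% = growth of vehicle-only cultures of the same strain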; conditions: S. cerevisiae rad50 strain growth inhibition, stronger effect = higher value
Summary of the method: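 Growth of the mutant yeast was measured after compound exposure and referenced to vehicle-treated cultures.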

[6] = NCI Yeast Anticancer Drug Screen. Data for the mec2-1 strain (AID 157); conditions: S. cerevisiae mec2-1 strain, stronger effect = higher value
Summary of the method: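 Readout is yeast growth inhibition, normalised to vehicle-treated controls, in the mec2-1 strain exposed to compound.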

[7] = NCI Yeast Anticancer Drug Screen. Data for the rad14 strain (AID 159);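 note: 0% = growth of vehicle-treated control cultures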; conditions: S. cerevisiae rad14 strain growth inhibition, stronger effect = higher value
Summary of the method: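 Here, inhibition of yeast growth was measured after compound exposure, using a strain with a genetic defect in DNA damage repair and vehicle-treated cultures as the reference.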

[8] = NCI Yeast Anticancer Drug Screen. Data for the sgs1 mgt1 strain (AID 161);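 note: 0% = growth of cultures given vehicle only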; conditions: S. cerevisiae sgs1 mgt1 strain, stronger effect = higher value
Summary of the method: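 This yeast growth screen uses a strain with defined DNA-repair lesions; compound-treated growth is compared with vehicle-treated growth.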

[9] = NCI Yeast Anticancer Drug Screen. Data for the CLN2oe strain (AID 163);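 note: 0% = growth of vehicle-only control cultures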; conditions: S. cerevisiae CLN2oe strain, stronger effect = higher value
Summary of the method: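 Values reflect how much compound exposure reduced yeast growth, referenced to vehicle-exposed cells. Assay organism is a strain with a defined genetic change affecting cell-cycle control.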

[10] = NCI Yeast Anticancer Drug Screen. Data for the cln2 rad14 strain (AID 165);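 note: 0% = growth equal to vehicle treated cultures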; conditions: S. cerevisiae cln2 rad14 strain, stronger effect = higher value
Summary of the method: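 Relative to vehicle controls, growth inhibition of compound-treated cln2 rad14 yeast was recorded.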

[11] = NCI Yeast Anticancer Drug Screen. Data for the bub3 strain (AID 167); conditions: S. cerevisiae bub3 mutant strain, stronger effect = higher value
Summary of the method: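 Whole-cell yeast assay. The mutant strain was incubated with compounds, and growth inhibition was determined by comparison with vehicle-treated cells.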

[12] = NCI Yeast Anticancer Drug Screen. Data for the mlh1 strain (AID 171);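 note: 0% = growth of vehicle-treated control cultures of the same strain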; conditions: S. cerevisiae mlh1 strain growth inhibition, stronger effect = higher value
Summary of the method: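 Steps: expose the defined-mutant yeast strain to compound; expose a parallel culture to vehicle; measure growth; express compound effect as inhibition relative to the vehicle culture.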

[13] = NCI Yeast Anticancer Drug Screen. Data for the sgs1 strain (AID 173);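 note: 0% = growth of vehicle-only control cultures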; conditions: S. cerevisiae sgs1 mutant, stronger effect = higher value
Summary of the method: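 Treat defined-mutant yeast with compound; measure growth; calculate inhibition relative to vehicle-treated cells.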

[14] = NCI Yeast Anticancer Drug Screen. Data for the mlh1 rad18 strain (AID 175); conditions: S. cerevisiae mlh1 rad18 strain growth inhibition, stronger effect = higher value
Summary of the method: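 Test agents were incubated with a yeast strain of defined genotype (DNA damage repair defect). Inhibition of growth was derived by comparison with vehicle-exposed cultures.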

[15] = NCI Yeast Anticancer Drug Screen. Data for the rad18 strain (AID 177); conditions: S. cerevisiae rad18 mutant growth inhibition, stronger effect = higher value
Summary of the method: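 A genetically defined yeast mutant impaired in DNA damage repair was treated with test compounds, then its growth was measured against cultures receiving vehicle alone.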

[16] = at 5.0 µM (retest, dose inferred, filed as 0.5)
[17] = at 50.0 µM (retest, dose inferred, filed as 5.0)

Measured: growth inhibition

O=C(Nc1ccc(Cl)cc1)Nc1nnc2nc(C(C(=O)c3cccc([N+](=O)[O-])c3Cl)c3nc4nnc(NC(=O)Nc5ccc(Cl)cc5)n4[nH]c3=O)c(=O)[nH]n12
active: [5]; at 50.0 µM 99.5% | [6]; at 50.0 µM 99.5% | [8]; at 50.0 µM 99% | [10]; at 50.0 µM 99.2% | [11]; at 50.0 µM 99.5% | [14]; at 50.0 µM 99.4%
inactive: [1]; at 1.2 µM 2% | [1]; at 3.7 µM 2% | [1]; at 11.0 µM 2% | [1]; at 33.0 µM 4% | [1]; at 100.0 µM 52% | [2]; at 1.2 µM 1% | [2]; at 3.7 µM 1% | [2]; at 11.0 µM 3% | [2]; at 33.0 µM -1% | [2]; at 100.0 µM 30% | [3]; at 1.2 µM 4% | [3]; at 3.7 µM 5% | [3]; at 11.0 µM 8% | [3]; at 33.0 µM 23% | [3]; at 100.0 µM 29% | [4]; at 1.2 µM 0% | [4]; at 3.7 µM 1% | [4]; at 11.0 µM 0% | [4]; at 33.0 µM 15% | [4]; at 100.0 µM 47% | [5]; at 1.2 µM 1% | [5]; at 3.7 µM 0% | [5]; [16] -12% | [5]; at 11.0 µM 2% | [5]; at 33.0 µM 2% | [5]; [17] 10% | [5]; at 100.0 µM 31% | [6]; at 1.2 µM -4% | [6]; at 3.7 µM -2% | [6]; [16] -2% | [6]; at 11.0 µM -12% | [6]; at 33.0 µM 0% | [6]; [17] 10% | [6]; at 100.0 µM 68% | [7]; at 1.2 µM 0% | [7]; at 3.7 µM -3% | [7]; at 11.0 µM 0% | [7]; at 33.0 µM 1% | [7]; at 100.0 µM 56% | [8]; [16] 2% | [8]; [17] 28% | [9]; at 1.2 µM -6% | [9]; at 3.7 µM -8% | [9]; at 11.0 µM -5% | [9]; at 33.0 µM -12% | [9]; at 100.0 µM 37% | [10]; [16] -8% | [10]; [17] 14% | [11]; at 1.2 µM -5% | [11]; at 3.7 µM -5% | [11]; [16] -22% | [11]; at 11.0 µM -7% | [11]; at 33.0 µM -8% | [11]; [17] 22% | [11]; at 100.0 µM 64% | [12]; at 1.2 µM 1% | [12]; at 3.7 µM -2% | [12]; at 11.0 µM 2% | [12]; at 33.0 µM -1% | [12]; at 100.0 µM 35% | [13]; at 1.2 µM -1% | [13]; at 3.7 µM 0% | [13]; at 11.0 µM -2% | [13]; at 33.0 µM 1% | [13]; at 100.0 µM 60% | [14]; [16] -20% | [14]; [17] 55% | [15]; at 1.2 µM -1% | [15]; at 3.7 µM -3% | [15]; at 11.0 µM -12% | [15]; at 33.0 µM -2% | [15]; at 100.0 µM 45%

C[C@@](O)(/C=C/[C@H]1CC=CC(=O)O1)[C@@H](C[C@@H](O)\C=C/C=C\C=C\CO)OP(=O)(O)O
inactive: [1]; at 1.2 µM 26% | [1]; at 3.7 µM 22% | [1]; at 11.0 µM 37% | [1]; at 33.0 µM 66% | [2]; at 1.2 µM 18% | [2]; at 3.7 µM 13% | [2]; at 11.0 µM 15% | [2]; at 33.0 µM 35% | [3]; at 1.2 µM 18% | [3]; at 3.7 µM 15% | [3]; at 11.0 µM 17% | [3]; at 33.0 µM 25% | [3]; at 100.0 µM 33% | [4]; at 1.2 µM 33% | [4]; at 3.7 µM 28% | [4]; at 11.0 µM 33% | [4]; at 33.0 µM 51% | [5]; at 1.2 µM 27% | [5]; at 3.7 µM 30% | [5]; [16] 1% | [5]; at 11.0 µM 41% | [5]; at 33.0 µM 62% | [5]; [17] 53% | [5]; at 50.0 µM 67.2% | [6]; at 1.2 µM 9% | [6]; at 3.7 µM 22% | [6]; [16] -2% | [6]; at 11.0 µM 25% | [6]; at 33.0 µM 46% | [6]; [17] 34% | [6]; at 50.0 µM 50.6% | [7]; at 1.2 µM 9% | [7]; at 3.7 µM 13% | [7]; at 11.0 µM 11% | [7]; at 33.0 µM 50% | [8]; [16] 17% | [8]; [17] 60% | [9]; at 1.2 µM 46% | [9]; at 3.7 µM 26% | [9]; at 11.0 µM 25% | [9]; at 33.0 µM 54% | [10]; [16] 5% | [10]; [17] 17% | [10]; at 50.0 µM 42.6% | [11]; at 1.2 µM 29% | [11]; at 3.7 µM 45% | [11]; [16] 34% | [11]; at 11.0 µM 63% | [12]; at 1.2 µM 21% | [12]; at 3.7 µM 20% | [12]; at 11.0 µM 34% | [12]; at 33.0 µM 61% | [13]; at 1.2 µM 33% | [13]; at 3.7 µM 32% | [13]; at 11.0 µM 42% | [13]; at 33.0 µM 59% | [14]; [16] -2% | [14]; [17] 48% | [14]; at 50.0 µM 19.3% | [15]; at 1.2 µM 40% | [15]; at 3.7 µM 34% | [15]; at 11.0 µM 41% | [15]; at 33.0 µM 54%
active: [1]; at 100.0 µM 90% | [2]; at 100.0 µM 81% | [4]; at 100.0 µM 86% | [5]; at 100.0 µM 92% | [6]; at 100.0 µM 84% | [7]; at 100.0 µM 94% | [8]; at 50.0 µM 73% | [9]; at 100.0 µM 82% | [11]; at 33.0 µM 86% | [11]; [17] 91% | [11]; at 50.0 µM 86.1% | [11]; at 100.0 µM 93% | [12]; at 100.0 µM 88% | [13]; at 100.0 µM 90% | [15]; at 100.0 µM 84%

NNC(=O)CCc1cc2ccccc2c2ccccc12
active: [1]; at 100.0 µM 99% | [2]; at 100.0 µM 99% | [4]; at 100.0 µM 99% | [5]; [17] 99% | [5]; at 50.0 µM 97.9% | [5]; at 100.0 µM 99% | [6]; [17] 99% | [6]; at 50.0 µM 98.8% | [6]; at 100.0 µM 99% | [7]; at 100.0 µM 99% | [8]; [17] 98% | [8]; at 50.0 µM 98.5% | [9]; at 100.0 µM 99% | [10]; [17] 98% | [10]; at 50.0 µM 98% | [11]; [17] 98% | [11]; at 50.0 µM 98.8% | [11]; at 100.0 µM 99%
inactive: [1]; at 1.2 µM -15% | [1]; at 3.7 µM -10% | [1]; at 11.0 µM -5% | [1]; at 33.0 µM 26% | [2]; at 1.2 µM 3% | [2]; at 3.7 µM 2% | [2]; at 11.0 µM 9% | [2]; at 33.0 µM 4% | [3]; at 1.2 µM -8% | [3]; at 3.7 µM -21% | [3]; at 11.0 µM -16% | [3]; at 33.0 µM 28% | [3]; at 100.0 µM 50% | [4]; at 1.2 µM -3% | [4]; at 3.7 µM -8% | [4]; at 11.0 µM -2% | [4]; at 33.0 µM 1% | [5]; at 1.2 µM -13% | [5]; at 3.7 µM -16% | [5]; [16] 19% | [5]; at 11.0 µM -12% | [5]; at 33.0 µM 38% | [6]; at 1.2 µM -2% | [6]; at 3.7 µM -2% | [6]; [16] 12% | [6]; at 11.0 µM -2% | [6]; at 33.0 µM -2% | [7]; at 1.2 µM -2% | [7]; at 3.7 µM -1% | [7]; at 11.0 µM 23% | [7]; at 33.0 µM 31% | [8]; [16] 28% | [9]; at 1.2 µM -9% | [9]; at 3.7 µM -7% | [9]; at 11.0 µM -12% | [9]; at 33.0 µM -2% | [10]; [16] 11% | [11]; at 1.2 µM -7% | [11]; at 3.7 µM -8% | [11]; [16] 50% | [11]; at 11.0 µM -9% | [11]; at 33.0 µM 18%
